Measured values as given in PubChem BioAssay (EPA / NIEHS).
Records with an inconclusive call do not appear. Calls of active or inactive are those of the source. Rule for the calls: active = hit-call score of the fitted dose curve at least 0.9, where 1 is the maximum; inconclusive = response in the unintended direction; inactive = score below 0.9.

Experiment: Tanguay_ZF_120hpf_EYE_legacy: (Legacy) Oregon State University Tanguay Lab 120 Hour Post-fertilization zebrafish Assay for Eye Malformation (AID 2283636);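 note: binary presence or absence of eye malformation scored by brightfield in 120 hpf larvae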
Outline: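 Static waterborne exposure of dechorionated zebrafish embryos (strain Tropical 5D), 6 to 120 hpf, sealed plates at 28C, 0.64% DMSO vehicle. Eye malformation is scored as a binary endpoint, with gain of signal analysed relative to DMSO.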

| SMILES | outcome | AC50 |
| --- | --- | --- |
| CCCCCCCCCCCCCCC | inactive |  |
| CCCCCCCCCCCCOS(=O)(=O)O | inactive |  |
| CN(Cc1cnc2nc(N)nc(N)c2n1)c1ccc(C(=O)N[C@@H](CCC(=O)O)C(=O)O)cc1 | inactive |  |
| CN(C)CCOC(c1ccccc1)c1ccccc1 | inactive |  |
| CS(=O)(=O)c1ccc([C@@H](CC2CCCC2)C(=O)Nc2cnccn2)cc1Cl | inactive |  |
| O=C1NS(=O)(=O)c2ccccc21 | inactive |  |
| CCC(C)c1ccccc1O (configuration not stated) | inactive |  |
| CCCCC=O |  | 38.4 µM (active) |
| OCC(CO)(CBr)CBr | inactive |  |
| N=C(N)c1ccc(OCCCCCOc2ccc(C(=N)N)cc2)cc1 | inactive |  |
| CC(=O)Nc1ccc(O)cc1 | inactive |  |

Experiment: Tanguay_ZF_120hpf_SNOU_legacy: (Legacy) Oregon State University Tanguay Lab 120 Hour Post-fertilization zebrafish Assay for Snout Malformation (AID 2283637)
Outline: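 Dechorionated zebrafish, individually housed from 6 hpf in covered, sealed wells at 28C with 0.64% DMSO vehicle, were examined at 120 hpf for snout malformation. Responses were binary and analysed positive-direction relative to DMSO.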

| SMILES | outcome | AC50 |
| --- | --- | --- |
| CCCCCCCCCCCCCCC | inactive |  |
| Cc1[nH]nc2c1N=C(c1ccccc1Cl)c1cc([N+](=O)[O-])ccc1N2 | inactive |  |
| CCCCCCCCCCCCOS(=O)(=O)O | inactive |  |
| CN(Cc1cnc2nc(N)nc(N)c2n1)c1ccc(C(=O)N[C@@H](CCC(=O)O)C(=O)O)cc1 | inactive |  |
| CN(C)CCOC(c1ccccc1)c1ccccc1 | inactive |  |
| CS(=O)(=O)c1ccc([C@@H](CC2CCCC2)C(=O)Nc2cnccn2)cc1Cl | inactive |  |
| O=C1NS(=O)(=O)c2ccccc21 | inactive |  |
| CCC(C)c1ccccc1O (configuration not stated) | inactive |  |
| CCCCC=O |  | 44.9 µM (active) |
| CCCCC(CC)C(=O)O (configuration not stated) | inactive |  |
| OCC(CO)(CBr)CBr | inactive |  |
| N=C(N)c1ccc(OCCCCCOc2ccc(C(=N)N)cc2)cc1 | inactive |  |
| CC(=O)Nc1ccc(O)cc1 | inactive |  |

Experiment: Tanguay_ZF_120hpf_JAW_legacy: (Legacy) Oregon State University Tanguay Lab 120 Hour Post-fertilization zebrafish Assay for Jaw Malformation (AID 2283638);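 for AC50: active means more embryos with jaw malformation than DMSO controls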
Outline: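 Binary jaw-malformation calls at 120 hpf by brightfield imaging; DMSO (0.64% v/v) = baseline. Embryos: 5D wild-type, pronase-dechorionated, one per well from 6 hpf, static exposure, 28C, sealed, dark.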

| SMILES | outcome | AC50 |
| --- | --- | --- |
| CCCCCCCCCCCCCCC | inactive |  |
| Cc1[nH]nc2c1N=C(c1ccccc1Cl)c1cc([N+](=O)[O-])ccc1N2 | inactive |  |
| CCCCCCCCCCCCOS(=O)(=O)O | inactive |  |
| CN(Cc1cnc2nc(N)nc(N)c2n1)c1ccc(C(=O)N[C@@H](CCC(=O)O)C(=O)O)cc1 | inactive |  |
| CN(C)CCOC(c1ccccc1)c1ccccc1 |  | 14.6 µM (active) |
| CS(=O)(=O)c1ccc([C@@H](CC2CCCC2)C(=O)Nc2cnccn2)cc1Cl | inactive |  |
| O=C1NS(=O)(=O)c2ccccc21 | inactive |  |
| CCC(C)c1ccccc1O (configuration not stated) | inactive |  |
| CCCCC=O |  | 38.8 µM (active) |
| CCCCC(CC)C(=O)O (configuration not stated) | inactive |  |
| OCC(CO)(CBr)CBr | inactive |  |
| N=C(N)c1ccc(OCCCCCOc2ccc(C(=N)N)cc2)cc1 | inactive |  |
| CC(=O)Nc1ccc(O)cc1 | inactive |  |
